# In the library only some 2.4% were active in any assay of this set; here they are far more common.
# CHT inh: inhibitors of human choline transporter CHT; B-score at 10 µM; CHT-expressing cells, membrane potential dye, choline response; active compounds read low; actives 0.86% (n = 310,000);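 active = B-score over 3 SD under the library average, and starting fluorescence ratio not unusually high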;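 note: choline stimulus applied at its EC90 after an EC20 pre-addition; B-score computed on integrated fluorescence ratio after choline addition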
# Target sequence (Q9GZV3 whole entry, looked up): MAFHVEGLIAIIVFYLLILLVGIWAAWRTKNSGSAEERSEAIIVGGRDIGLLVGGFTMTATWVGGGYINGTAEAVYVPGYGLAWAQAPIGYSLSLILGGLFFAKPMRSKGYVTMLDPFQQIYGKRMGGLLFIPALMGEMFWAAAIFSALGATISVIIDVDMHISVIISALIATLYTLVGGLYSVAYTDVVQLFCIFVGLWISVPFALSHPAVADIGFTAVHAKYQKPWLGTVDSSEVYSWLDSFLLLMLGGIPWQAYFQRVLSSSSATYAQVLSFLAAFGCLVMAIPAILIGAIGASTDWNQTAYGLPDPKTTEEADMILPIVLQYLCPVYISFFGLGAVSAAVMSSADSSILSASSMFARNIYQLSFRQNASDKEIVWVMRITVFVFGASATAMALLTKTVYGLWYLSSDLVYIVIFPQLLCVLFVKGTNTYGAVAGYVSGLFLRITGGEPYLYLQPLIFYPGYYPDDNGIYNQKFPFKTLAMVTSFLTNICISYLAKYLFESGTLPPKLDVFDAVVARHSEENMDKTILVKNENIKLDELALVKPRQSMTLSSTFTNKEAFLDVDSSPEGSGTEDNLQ
# TMEM16A inh: blocks the mouse calcium-activated chloride channel TMEM16A | AID 588511 | Q8BHY3 | normalized B-score (activity score, 25-100; higher = stronger inhibition) at 10 µM | actives 1.2% (n = 310,000) | HEK293 TMEM16A/YFP iodide influx fluorescence, ionomycin;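 active = ratio plate-corrected score three or more library SD toward inhibition, starting fluorescence score within five deviations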;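 note: score derived from kinetic fluorescence span divided by baseline fluorescence per well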
# CHT allo act: allosteric activators of human choline transporter CHT; CHT-expressing cells, membrane potential dye, choline EC20; active compounds read high; LV-AA mutant CHT in HEK293 cells; Q9GZV3; actives 0.49% (n = 310,000); B-score at 10 µM;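 active = initial fluorescence not abnormally high and integrated response B-score, plate-corrected, over 3 SD above library mean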
# TMEM16A act: activates or potentiates the mouse TMEM16A chloride channel | B-score at 10 µM | HEK293 TMEM16A/YFP-H148Q/I152L, iodide quench fluorescence; active compounds read low | Q8BHY3 | actives 0.3% (n = 340,000);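 active = fluorescence-ratio B-score plate-corrected deviation score at least 3 library SD below zero, with starting fluorescence score within 5 deviations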;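 note: channel opened by trigger with iodide after compound preincubation; score built on the fluorescence ratio of max minus min over baseline; more negative score means more quench and so TMEM16A activation or potentiation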
# CHT block conf: human CHT inhibition, confirmatory screen | shares compounds with CHT inh | CHT-expressing cells, choline membrane potential dye; LV-to-AA substituted CHT, HEK293 cells | CHT activity remaining % of control (active compounds read low), % at 10 µM | actives 70% (n = 2,400);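 active = choline transporter activity left, mean of duplicates at 10 µM, below buffer-only control mean minus 3 SD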;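 note: depolarization triggered by choline at its EC90 following an EC20 pre-addition; 0% = hemicholinium-3 full block and 100% = buffer-only control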
# HEK293 CHT ctr: activity in parental HEK293 cells lacking CHT | shares compounds with CHT inh | membrane potential dye, choline response; active = decrease or increase beyond buffer ±3SD | membrane potential ratio readout (active if shifted either direction beyond buffer ±3SD; no single direction) at 10 µM | actives 4% (n = 2,400) | AID 493222;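 note: parental cells lack the transporter so any hit is non-specific; ratio is peak minus trough fluorescence over baseline after EC90 choline challenge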
# * marks the source's active call; other numbers are inactive results; i = inactive; / = not tested or not shown.
SMILES,CHT inh,TMEM16A inh,CHT allo act,TMEM16A act,CHT block conf,HEK293 CHT ctr
O=C(c1cccc(F)c1)N1CCN(c2cc(N3CCCCC3)c(F)cc2[N+](=O)[O-])CC1,i,i,i,i,/,/
CCCNC(=O)c1ccc(CN2CCc3ccccc3C2)cc1,i,i,i,i,/,/
CCSc1nnc([C@H](Cc2ccccc2)NC(=O)OC(C)(C)C)o1,-7*,i,i,i,i,i
CC(OC(=O)c1cc(=O)[nH]c2ccccc12)C(=O)NC1CCCCC1C (stereo not given),i,i,i,i,/,/
CCCCCn1c(CCNC(=O)CCC)nc2ccccc21,-6.2*,i,i,i,60%*,i
O=C(CC(c1ccccc1)c1ccccc1)Nc1ccncc1,-5.9*,i,i,i,56%*,i
O=C1Nc2ccc(S(=O)(=O)NCc3ccccn3)c3cccc1c23,/,/,/,i,/,/
O=C(NN1C(=O)/C(=C/c2ccc(O)c([N+](=O)[O-])c2)SC1=S)c1ccccc1Cl,-5.4*,i,i,i,i,i
CCOC(=O)COc1ccc(C2CC(C)=NN2c2ccccc2)cc1 (stereo not given),i,i,i,i,/,/
O=C(COc1ccccc1/C=C1/NC(=O)NC1=O)Nc1ccccc1,i,i,i,i,/,/
COc1cc2c(cc1OC)C(c1c(Cl)cccc1Cl)NC(=O)C2 (stereo not given),-5.4*,i,i,i,i,i
c1ccc(Cn2c(CNc3nc4ccccc4n3CCN3CCCCC3)nc3ccccc32)cc1,i,i,i,i,/,/
Cc1ccc(C(C)C)c(OCCOCCN2CCNCC2)c1,-6.9*,i,i,i,22%*,i
CCNc1nc(NC(C)(C)C)nc(Oc2ccc(=O)n(-c3ccccc3)n2)n1,i,i,i,i,/,/
CC(=O)NCC(=O)N(Cc1ccco1)C1(C(=O)NC2CCCCC2)CCCCC1,-5.6*,i,i,i,i,i
Cc1cnc(C)c(N2CCN(Cc3nc(-c4cccc(F)c4F)oc3C)CC2)n1,-7.2*,i,i,i,29%*,i
CC(Sc1nnc2c(n1)[nH]c1ccccc12)C(=O)NC1CCCCC1 (stereo not given),i,i,i,i,/,/
CC(C)OC(=O)c1cccc(-c2ccc(C=O)o2)c1,-5.2*,i,i,i,56%*,i
COC(=O)C1CN(C(=O)C(C)Oc2cc(C)ccc2C(C)C)c2ccccc2O1 (stereo not given),i,i,i,i,/,/
Cc1cc(CNC(=O)c2ccc3oc(C(C)C)nc3c2)nn1C,i,i,i,i,/,/
COc1cc(NC(=S)N(C)CCC#N)c(OC)cc1Cl,i,i,i,i,/,/
C=CCSC1=NNC(c2ccc(C(C)(C)C)cc2)=NN1,i,i,i,i,/,/
CCCCN(CCCC)c1cn[nH]c(=O)c1Cl,-6.6*,i,i,i,66%*,i
CN1CCN(S(=O)(=O)c2cccc(C(=O)NC3CCCc4ccccc43)c2)CC1 (stereo not given),-5.6*,i,i,i,51%*,i
O=C(N/N=C/C=C/c1ccccc1[N+](=O)[O-])c1cc(-c2cccnc2)nc2ccccc12,-9.2*,i,i,i,i,i
SMILES,CHT inh,TMEM16A inh,CHT allo act,TMEM16A act,CHT block conf,HEK293 CHT ctr
CCOc1ccc(NCC(=O)N/N=C/C=C/c2ccccc2)cc1,i,i,i,i,/,/
Cc1c(O)ccc(/C(Cc2ccc3ccccc3n2)=N\N)c1O,-5.9*,i,i,i,56%*,i
O=C(CS(=O)(=O)Nc1ccc(F)cc1Cl)Nc1ccc(F)cc1Cl,-11*,i,i,i,66%*,i
COc1ccc(C(CCNCc2ccccc2)c2ccc(F)cc2)cc1 (stereo not given),i,i,i,i,/,/
COc1ccccc1NC(=O)COc1ccc(/C=N/NC(=O)CSCc2cc(C)cc(C)c2)cc1,i,i,i,i,/,/
C=CCNc1nc2ccccc2nc1NS(=O)(=O)c1ccc(Br)cc1,-5.1*,25*,i,/,69%*,i
O=C(CCNC(=O)c1ccccc1Cl)Nc1ccc2c(c1)OCO2,i,i,i,i,/,/
C=CC[C@]12CCc3ccccc3C1N(c1ccc(C(=O)OCC)cc1)C2=O (stereo not given in full),/,/,/,i,/,/
Cc1nonc1NC(=O)CSc1ccc(-c2ccccc2)nn1,-8*,i,i,/,23%*,i
CCCc1cc(O)c2c(C)cc(=O)oc2c1,-7.6*,i,i,i,48%*,i
COc1cc(C(=O)NC2CC(C)(C)CC(C)(C)C2)ccc1OC1CCN(C(C)=O)CC1,-6.9*,i,i,i,4.8%*,i
CC(C)(C)C(=O)Nc1scc(-c2ccc(-c3ccccc3)cc2)c1C(=O)O,-7.5*,i,i,i,37%*,i
CC(C)N1CCc2c(sc(NC(=O)c3ccc(S(=O)(=O)N4CCOCC4)cc3)c2C#N)C1,i,i,i,i,/,/
COc1ccc(-n2ccnc2SCC(=O)NO)cc1,-5.3*,i,i,i,i,i
CCCn1c(-c2cccs2)nc2nc3ccccc3nc21,i,i,i,i,/,/
CCn1nc(C)cc1-c1nnc(Sc2ncc([N+](=O)[O-])s2)n1C,-6*,i,i,-9.8*,45%*,i
Cc1cccc(NC(=O)C2CCCN(C(=O)Nc3ccc(F)cc3)C2)c1 (stereo not given),i,i,i,i,/,/
Cc1nn(CC(=O)N2CCN(c3ccccn3)CC2)c(=O)c2cc3sccc3n12,i,i,i,i,/,/
CCN(CC)c1ccc(/C=C2\SC(=O)N(C(C)C)C2=O)o1,i,i,i,i,/,/
C=CCNC(=S)N1CCN(c2ncc3c(=O)c(C(=O)O)cn(CC)c3n2)CC1,i,i,i,i,/,/
CN(Cc1ccccc1)C(=S)Nc1ccc2nc3n(c(=O)c2c1)CCCCC3,-7*,i,i,i,i,i
Cc1ccc(N(C)C(=O)CC(C)S(=O)(=O)c2ccc3c(c2)NC(=O)CO3)cc1 (stereo not given),-5.7*,i,i,i,i,i
Cc1cc(C)c(NC(=O)CCCCCNC2CCCCC2)c(C)c1,-5.2*,i,i,i,7.1%*,i
O=C1Nc2ccc(S(=O)(=O)N3CCCC3)c3cccc1c23,i,i,i,i,/,/
O=C(NNS(=O)(=O)c1ccc(F)cc1)c1cccc(O)c1,i,i,i,i,/,/
Cc1cccc(NS(=O)(=O)c2cccc(C(=O)NCC(c3ccco3)N3CCCCC3)c2)c1 (stereo not given),-6.7*,i,i,i,14%*,i
